# Source: the supplement of paper PMC6555819
# How the values were obtained:
# Assay in all cases: PBM binding z-score (relative to random genomic background probes); higher = stronger binding; sequences stand for … in GC…GCGATTGACAGCGTAGAATGAAGG
# [1] = tested on: RARb homodimer (NR concentration 270 nM)
# How it was run: (§1)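 Each nuclear receptor dimer, without ligand, was incubated for 1 h on custom Agilent 4×180K protein-binding microarrays. Binding was detected with antibodies against each partner (one per run), and scanned fluorescence was regression-normalized. The binding z-scores are referenced to random human genomic background probes.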
# [2] = tested on: RARg:RXRa (NR concentration 270 nM, RXRa partner concentration 90 nM)
# How it was run: as §1
# [3] = tested on: RARg homodimer (NR concentration 270 nM)
# How it was run: as §1
# [4] = tested on: RXRa DBDmut IVT, anti-RXR (DBD mutation: RXRa K156A/R161A, NR concentration 90 nM)
# How it was run: as §1
# [5] = tested on: RXRa homodimer (NR concentration 180 nM)
# How it was run: as §1
# [6] = tested on: THRa:RXRa (NR concentration 90 nM, RXRa partner concentration 90 nM)
# How it was run: as §1
# [7] = tested on: THRa homodimer (NR concentration 90 nM)
# How it was run: as §1
# [8] = tested on: VDR homodimer (NR concentration 270 nM)
# How it was run: as §1
sequence,measurement,setting,value
AGTCAACGTTCAGGACGAGGTAACGTAAAGCACG,PBM binding z-score,[1],-0.0275
same,PBM binding z-score,[2],0.297
same,PBM binding z-score,[3],0.412
same,PBM binding z-score,[4],-0.658
same,PBM binding z-score,[5],0.0619
same,PBM binding z-score,[6],2.08
same,PBM binding z-score,[7],1.42
same,PBM binding z-score,[8],-0.0352
CCTACTGGGCCAAAAAGGTCATTCATGCCGATAA,PBM binding z-score,[1],4.58
same,PBM binding z-score,[2],5.14
same,PBM binding z-score,[3],5.18
same,PBM binding z-score,[4],0.771
same,PBM binding z-score,[5],6.01
same,PBM binding z-score,[6],3.24
same,PBM binding z-score,[7],0.431
same,PBM binding z-score,[8],3.01
TCATATAGGTAAAAGGTGAAAGGCGGTGTGGTAA,PBM binding z-score,[1],1.54
same,PBM binding z-score,[2],1.65
same,PBM binding z-score,[3],0.736
same,PBM binding z-score,[4],1.76
same,PBM binding z-score,[5],2.97
same,PBM binding z-score,[6],1.56
same,PBM binding z-score,[7],0.329
same,PBM binding z-score,[8],0.251
TAGCTTAGGTCATTCAGGGGCCAGTATAGAAAGC,PBM binding z-score,[1],3.41
same,PBM binding z-score,[2],6.43
same,PBM binding z-score,[3],5.18
same,PBM binding z-score,[4],2.36
same,PBM binding z-score,[5],3.35
same,PBM binding z-score,[6],3.72
same,PBM binding z-score,[7],1.83
same,PBM binding z-score,[8],1.69
ATATGTAGGTTATCGGGTCAGTCAGTTTGCGCAT,PBM binding z-score,[1],2.84
same,PBM binding z-score,[2],2.76
same,PBM binding z-score,[3],2.42
same,PBM binding z-score,[4],1.01
same,PBM binding z-score,[5],2.44
same,PBM binding z-score,[6],2.68
same,PBM binding z-score,[7],2.08
same,PBM binding z-score,[8],2.46
CCTTACGGGTTAAGGTTATAGCACGGGTGGTACG,PBM binding z-score,[1],1.42
same,PBM binding z-score,[2],1.43
same,PBM binding z-score,[3],0.999
same,PBM binding z-score,[4],-0.691
same,PBM binding z-score,[5],2.18
same,PBM binding z-score,[6],2.64
same,PBM binding z-score,[7],1.75
same,PBM binding z-score,[8],0.766
TCTAGTTGGTTAAAGGTCACACACTCGAAATGCG,PBM binding z-score,[1],5.19
same,PBM binding z-score,[2],6.13
same,PBM binding z-score,[3],5.53
same,PBM binding z-score,[4],2.21
same,PBM binding z-score,[5],6.72
same,PBM binding z-score,[6],4.02
same,PBM binding z-score,[7],2.69
same,PBM binding z-score,[8],2.78
ACAGACAGGTGATGAAGGTAACTTAGGCTATCAT,PBM binding z-score,[1],0.348
same,PBM binding z-score,[2],0.286
same,PBM binding z-score,[3],0.467
same,PBM binding z-score,[4],-0.093
same,PBM binding z-score,[5],0.298
same,PBM binding z-score,[6],0.532
same,PBM binding z-score,[7],0.0402
same,PBM binding z-score,[8],0.0918
ATATGTAGGTTAAATCCGGGTCATTCAGGCTATG,PBM binding z-score,[1],3.23
same,PBM binding z-score,[2],4.91
same,PBM binding z-score,[3],2.25
same,PBM binding z-score,[4],1.1
same,PBM binding z-score,[5],3.3
same,PBM binding z-score,[6],4.46
same,PBM binding z-score,[7],2.71
same,PBM binding z-score,[8],2.5
CCTTACGAGTCACTCCAGGTTATAGCATCGGAGT,PBM binding z-score,[1],0.938
same,PBM binding z-score,[2],0.686
same,PBM binding z-score,[3],0.863
same,PBM binding z-score,[4],0.584
same,PBM binding z-score,[5],0.475
same,PBM binding z-score,[6],3.69
same,PBM binding z-score,[7],1.07
same,PBM binding z-score,[8],0.838
CCGAGTATGTTATGGGGCATTCAGGCAACGGTGA,PBM binding z-score,[1],0.485
same,PBM binding z-score,[2],0.112
same,PBM binding z-score,[3],0.276
same,PBM binding z-score,[4],0.833
same,PBM binding z-score,[5],0.294
same,PBM binding z-score,[6],0.302
same,PBM binding z-score,[7],0.125
same,PBM binding z-score,[8],0.00991
CAAACTAGGTCACGAAAGGTCACAGTCGAATGAC,PBM binding z-score,[1],6.08
same,PBM binding z-score,[2],7.72
same,PBM binding z-score,[3],8.69
same,PBM binding z-score,[4],2.05
same,PBM binding z-score,[5],7.64
same,PBM binding z-score,[6],5.11
same,PBM binding z-score,[7],3.05
same,PBM binding z-score,[8],2.77
TCGAGTAGGTTACCAATGGGGCATTCATCTTTCT,PBM binding z-score,[1],0.835
same,PBM binding z-score,[2],1.03
same,PBM binding z-score,[3],0.586
same,PBM binding z-score,[4],0.151
same,PBM binding z-score,[5],0.759
same,PBM binding z-score,[6],0.223
same,PBM binding z-score,[7],-0.282
same,PBM binding z-score,[8],-0.179
ATACCAAGGTGATCGTGAGGTCTTTGATACTAAC,PBM binding z-score,[1],0.992
same,PBM binding z-score,[2],0.797
same,PBM binding z-score,[3],0.392
same,PBM binding z-score,[4],0.0771
same,PBM binding z-score,[5],0.435
same,PBM binding z-score,[6],2.38
same,PBM binding z-score,[7],1.65
same,PBM binding z-score,[8],0.438
CCGAGTAGGCTATGGGGCATTCAGGCAACGGTGA,PBM binding z-score,[1],-0.154
same,PBM binding z-score,[2],-0.57
same,PBM binding z-score,[3],-0.466
same,PBM binding z-score,[4],-0.62
same,PBM binding z-score,[5],-0.38
same,PBM binding z-score,[6],-0.343
same,PBM binding z-score,[7],-0.619
same,PBM binding z-score,[8],-0.709
CCTTCTAGGTCAATGGTCAGCTAAAGCAGCTCGC,PBM binding z-score,[1],2.97
same,PBM binding z-score,[2],3.53
same,PBM binding z-score,[3],4.58
same,PBM binding z-score,[4],1.88
same,PBM binding z-score,[5],2.35
same,PBM binding z-score,[6],2.71
same,PBM binding z-score,[7],1.37
same,PBM binding z-score,[8],0.249
GCTAGCAGGCCATTGGGGTCACTCAATGACGGGC,PBM binding z-score,[1],3.44
same,PBM binding z-score,[2],3.98
same,PBM binding z-score,[3],3.1
same,PBM binding z-score,[4],0.8
same,PBM binding z-score,[5],4.7
same,PBM binding z-score,[6],3.84
same,PBM binding z-score,[7],2.39
same,PBM binding z-score,[8],4.55
CAAACTAGGTCACAGAGGTCTAAGTCCGTGCGTA,PBM binding z-score,[1],3.5
same,PBM binding z-score,[2],4.44
same,PBM binding z-score,[3],4.87
same,PBM binding z-score,[4],1.85
same,PBM binding z-score,[5],3.76
same,PBM binding z-score,[6],3.54
same,PBM binding z-score,[7],1.82
same,PBM binding z-score,[8],1.87
TTACCAAGGTGAGCTGAAGTCGTTGATCCAACTC,PBM binding z-score,[1],-0.14
same,PBM binding z-score,[2],0.0635
same,PBM binding z-score,[3],-0.108
same,PBM binding z-score,[4],-0.671
same,PBM binding z-score,[5],0.0519
same,PBM binding z-score,[6],0.821
same,PBM binding z-score,[7],-0.297
same,PBM binding z-score,[8],-0.905
ACTTACGGGTCAACGAGGTTATAACACGCGTATA,PBM binding z-score,[1],3.71
same,PBM binding z-score,[2],5.74
same,PBM binding z-score,[3],5.07
same,PBM binding z-score,[4],3.22
same,PBM binding z-score,[5],6.33
same,PBM binding z-score,[6],4.34
same,PBM binding z-score,[7],1.32
same,PBM binding z-score,[8],4.13
CGTTACGGGTCACTCCAGGTTATAGCATCGGAGT,PBM binding z-score,[1],3.08
same,PBM binding z-score,[2],4.49
same,PBM binding z-score,[3],4.8
same,PBM binding z-score,[4],1.5
same,PBM binding z-score,[5],4.86
same,PBM binding z-score,[6],4.97
same,PBM binding z-score,[7],0.567
same,PBM binding z-score,[8],1.17
TCATATAGGTAAATTCTAGGTGAAAGTCCGATCT,PBM binding z-score,[1],0.708
same,PBM binding z-score,[2],0.737
same,PBM binding z-score,[3],0.439
same,PBM binding z-score,[4],1.81
same,PBM binding z-score,[5],0.907
same,PBM binding z-score,[6],2.11
same,PBM binding z-score,[7],1.11
same,PBM binding z-score,[8],0.726
CCGAGTAGGTTATGGGGCAATCAGGCAACGGTGA,PBM binding z-score,[1],1.16
same,PBM binding z-score,[2],0.738
same,PBM binding z-score,[3],0.689
same,PBM binding z-score,[4],-0.315
same,PBM binding z-score,[5],0.867
same,PBM binding z-score,[6],0.602
same,PBM binding z-score,[7],0.263
same,PBM binding z-score,[8],0.0803
GATCGGAGGACAAGGTCAGAGCTTTGTCCGTAGA,PBM binding z-score,[1],3.27
same,PBM binding z-score,[2],3.05
same,PBM binding z-score,[3],3.57
same,PBM binding z-score,[4],0.217
same,PBM binding z-score,[5],2.48
same,PBM binding z-score,[6],2.94
same,PBM binding z-score,[7],1.33
same,PBM binding z-score,[8],0.466
ACTATTAGTTGAGACGAGGGCCACCGATAGGTTG,PBM binding z-score,[1],0.318
same,PBM binding z-score,[2],0.392
same,PBM binding z-score,[3],0.514
same,PBM binding z-score,[4],0.0416
same,PBM binding z-score,[5],0.26
same,PBM binding z-score,[6],-0.0155
same,PBM binding z-score,[7],-0.379
same,PBM binding z-score,[8],-0.0608
CCTGCTAGGTCAATGATCAGCTAAAGCAGCTCGC,PBM binding z-score,[1],2.32
same,PBM binding z-score,[2],3.18
same,PBM binding z-score,[3],4.16
same,PBM binding z-score,[4],1.82
same,PBM binding z-score,[5],1.83
same,PBM binding z-score,[6],1.99
same,PBM binding z-score,[7],-0.185
same,PBM binding z-score,[8],-0.421
GGAACGGGGGCAAAGTTGATAGCATCTGTCGACG,PBM binding z-score,[1],2.04
same,PBM binding z-score,[2],3.72
same,PBM binding z-score,[3],2.45
same,PBM binding z-score,[4],3.44
same,PBM binding z-score,[5],3.61
same,PBM binding z-score,[6],2.65
same,PBM binding z-score,[7],0.962
same,PBM binding z-score,[8],3.49
CTCGAAACGTCGTGCTCAGGTGAGTATACCAAAC,PBM binding z-score,[1],-0.132
same,PBM binding z-score,[2],-0.476
same,PBM binding z-score,[3],-0.311
same,PBM binding z-score,[4],-0.187
same,PBM binding z-score,[5],-0.479
same,PBM binding z-score,[6],0.94
same,PBM binding z-score,[7],0.555
same,PBM binding z-score,[8],-0.446
GCATATAGGAAATACAAGGTGAAAGTCCGATTGT,PBM binding z-score,[1],0.623
same,PBM binding z-score,[2],0.263
same,PBM binding z-score,[3],0.484
same,PBM binding z-score,[4],0.294
same,PBM binding z-score,[5],0.281
same,PBM binding z-score,[6],1.94
same,PBM binding z-score,[7],0.81
same,PBM binding z-score,[8],-0.126
